mHTT CaM bind: inhibitors of human mutant huntingtin-calmodulin interaction. hit rate 3.6% among 190,000. AID 1671202. AlphaScreen His-mHTT/GST-CaM binding, luminescence. inhibition, % at 15 µM. P42858;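 note: 0% = both proteins with DMSO and 100% = one protein alone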
Target sequence (P42858 whole entry, looked up, stated change not applied): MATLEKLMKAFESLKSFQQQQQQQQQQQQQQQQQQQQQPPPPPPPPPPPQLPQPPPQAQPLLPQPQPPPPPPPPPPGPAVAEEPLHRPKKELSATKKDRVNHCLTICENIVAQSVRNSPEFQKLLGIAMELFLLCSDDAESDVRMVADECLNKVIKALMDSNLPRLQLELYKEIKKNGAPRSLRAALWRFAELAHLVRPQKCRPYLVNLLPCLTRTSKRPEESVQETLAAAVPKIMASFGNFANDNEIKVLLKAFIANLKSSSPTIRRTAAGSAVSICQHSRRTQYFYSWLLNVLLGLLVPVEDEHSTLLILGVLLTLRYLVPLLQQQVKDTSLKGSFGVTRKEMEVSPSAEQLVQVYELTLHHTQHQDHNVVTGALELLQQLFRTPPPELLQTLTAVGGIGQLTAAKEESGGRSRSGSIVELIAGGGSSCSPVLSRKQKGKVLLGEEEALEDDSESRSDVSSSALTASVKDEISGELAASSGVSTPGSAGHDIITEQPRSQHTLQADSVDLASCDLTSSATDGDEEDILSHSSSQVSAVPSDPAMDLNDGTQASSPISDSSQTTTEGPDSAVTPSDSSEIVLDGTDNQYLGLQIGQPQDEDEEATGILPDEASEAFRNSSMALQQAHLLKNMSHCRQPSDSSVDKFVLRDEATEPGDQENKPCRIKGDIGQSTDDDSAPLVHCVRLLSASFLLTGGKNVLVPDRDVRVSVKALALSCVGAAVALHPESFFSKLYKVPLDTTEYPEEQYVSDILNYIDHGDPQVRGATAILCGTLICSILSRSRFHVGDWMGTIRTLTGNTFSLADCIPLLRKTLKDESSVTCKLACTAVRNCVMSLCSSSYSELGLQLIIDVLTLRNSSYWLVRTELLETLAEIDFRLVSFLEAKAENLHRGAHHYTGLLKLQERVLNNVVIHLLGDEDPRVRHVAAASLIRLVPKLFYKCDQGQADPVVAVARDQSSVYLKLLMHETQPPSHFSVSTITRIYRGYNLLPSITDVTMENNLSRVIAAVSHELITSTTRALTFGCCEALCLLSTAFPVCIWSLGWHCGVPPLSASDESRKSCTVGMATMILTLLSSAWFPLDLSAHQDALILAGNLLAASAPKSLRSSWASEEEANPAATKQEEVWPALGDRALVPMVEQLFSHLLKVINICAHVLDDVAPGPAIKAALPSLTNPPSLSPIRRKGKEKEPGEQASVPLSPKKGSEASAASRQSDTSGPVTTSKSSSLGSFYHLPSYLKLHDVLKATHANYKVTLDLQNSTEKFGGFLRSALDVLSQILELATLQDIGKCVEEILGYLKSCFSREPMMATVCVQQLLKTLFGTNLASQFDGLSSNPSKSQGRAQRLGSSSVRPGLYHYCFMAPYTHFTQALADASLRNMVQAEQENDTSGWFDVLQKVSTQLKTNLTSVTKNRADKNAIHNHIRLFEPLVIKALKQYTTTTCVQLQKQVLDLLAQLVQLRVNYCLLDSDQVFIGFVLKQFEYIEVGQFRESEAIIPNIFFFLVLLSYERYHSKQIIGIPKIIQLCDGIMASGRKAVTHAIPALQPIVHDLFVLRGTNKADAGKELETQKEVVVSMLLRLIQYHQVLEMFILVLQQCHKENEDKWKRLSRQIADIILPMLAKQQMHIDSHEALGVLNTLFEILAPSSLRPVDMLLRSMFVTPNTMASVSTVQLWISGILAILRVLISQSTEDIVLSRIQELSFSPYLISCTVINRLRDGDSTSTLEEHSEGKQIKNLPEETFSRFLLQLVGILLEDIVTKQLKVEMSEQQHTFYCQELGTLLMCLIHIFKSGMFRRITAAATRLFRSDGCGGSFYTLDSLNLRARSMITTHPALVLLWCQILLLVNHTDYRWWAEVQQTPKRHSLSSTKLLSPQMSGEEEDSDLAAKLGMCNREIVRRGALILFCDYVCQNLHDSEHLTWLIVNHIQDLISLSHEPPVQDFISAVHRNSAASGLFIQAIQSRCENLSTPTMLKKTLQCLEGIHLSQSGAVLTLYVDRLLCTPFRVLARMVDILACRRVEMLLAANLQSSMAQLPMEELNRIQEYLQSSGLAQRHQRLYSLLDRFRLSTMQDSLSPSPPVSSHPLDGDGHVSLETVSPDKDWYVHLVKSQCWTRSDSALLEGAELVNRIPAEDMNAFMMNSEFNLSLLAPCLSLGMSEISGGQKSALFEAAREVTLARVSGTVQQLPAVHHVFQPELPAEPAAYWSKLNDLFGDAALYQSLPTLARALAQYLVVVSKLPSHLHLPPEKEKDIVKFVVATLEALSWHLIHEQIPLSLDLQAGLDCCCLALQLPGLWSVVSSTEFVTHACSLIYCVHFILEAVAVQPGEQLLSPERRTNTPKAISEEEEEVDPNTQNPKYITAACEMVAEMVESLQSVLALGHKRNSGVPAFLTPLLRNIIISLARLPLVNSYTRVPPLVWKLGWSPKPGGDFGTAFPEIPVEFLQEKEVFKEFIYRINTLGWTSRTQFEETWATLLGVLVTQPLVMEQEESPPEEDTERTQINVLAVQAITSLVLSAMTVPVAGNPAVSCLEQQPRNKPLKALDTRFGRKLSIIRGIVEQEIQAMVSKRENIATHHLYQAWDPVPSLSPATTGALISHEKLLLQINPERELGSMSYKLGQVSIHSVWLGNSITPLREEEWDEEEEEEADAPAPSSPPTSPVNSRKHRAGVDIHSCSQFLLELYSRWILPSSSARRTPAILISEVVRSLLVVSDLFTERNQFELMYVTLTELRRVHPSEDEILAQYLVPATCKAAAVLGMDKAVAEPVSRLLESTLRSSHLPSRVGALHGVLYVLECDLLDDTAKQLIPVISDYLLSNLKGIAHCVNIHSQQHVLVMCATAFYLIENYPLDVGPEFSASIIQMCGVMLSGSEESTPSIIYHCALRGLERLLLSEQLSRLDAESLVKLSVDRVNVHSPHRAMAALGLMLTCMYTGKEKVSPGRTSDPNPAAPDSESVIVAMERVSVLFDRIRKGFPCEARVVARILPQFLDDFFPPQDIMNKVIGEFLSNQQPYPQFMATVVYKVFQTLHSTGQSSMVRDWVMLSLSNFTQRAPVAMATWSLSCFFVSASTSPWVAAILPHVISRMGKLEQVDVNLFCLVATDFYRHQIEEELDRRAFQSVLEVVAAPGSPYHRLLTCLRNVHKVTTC
Pf apPOL block: Pf-apPOL DNA polymerase inhibition; Recombinant Pf-apPOL, molecular beacon fluorescence, 1.5 h; AID 1794808; hit rate 0.25% among 210,000; inhibition, % at 10 µM
Starred values were filed as active, the others as inactive; nt = not tested or not shown. The full list was thinned out, with hits kept by preference. Cut-off read from the data, not from the text of the source: active = inhibition above about 50%; inactive = the rest.

SMILES | mHTT CaM bind | Pf apPOL block
COc1cc(C(Nc2cc(C)ccn2)c2ccc3cccnc3c2O)ccc1O (centres undefined) | 100* | 2
Cc1noc(COC2CCCN(C(=O)NC3CCCCC3)C2)n1 (centres undefined) | -18 | -4
CC(=O)Nc1ccc(Cl)c(-c2nc3ccccc3o2)c1 | -6 | -1
COc1ccc(Cl)c(N=C2NC(=O)/C(=C/c3cccnc3)S2)c1 | 20 | -6
Cc1ccnc(NC(c2ccc(N(C)C)cc2)c2ccc3cccnc3c2O)c1 (centres undefined) | 100* | -20
O=[N+]([O-])c1cccc(NCc2c(O)ccc3oc4c(c23)CCCC4)c1 | 97* | 9
C[C@@H](c1ccccc1)N1C[C@H](COCc2ccccc2)Oc2cc(N3CC[C@H](O)C3)ccc2S1(=O)=O | 48 | -8
Cc1cccc(NC(c2ccncc2)c2ccc3cccnc3c2O)n1 (centres undefined) | 100* | 2
COc1ccc2c(N3CCC(C(=O)NCc4ccccc4)CC3)c(C#N)cnc2c1 | -5 | 2
CCC(=O)NC(c1ccc(OC)c(OC)c1)c1cc(Cl)c2cccnc2c1O (centres undefined) | 100* | -6
COCOCCn1cc(CN2CCS(=O)(=O)N(Cc3ccc(-c4ccc(F)nc4)cc3)C(C(C)C)C2=O)nn1 (centres undefined) | -8 | -4
Cc1nn(-c2ccccc2)c(C)c1-c1nc(-c2cccc(Cl)c2)no1 | nt | 2
O=C1CCCC2=C1C(c1ccc(O)c(Cl)c1)C1=C(CCCC1=O)N2Cc1ccccc1 | 24 | 8
CCNC(=O)C1Cc2ccc(OC)cc2N2CCN(c3ccc(C)cc3)CC12 (centres undefined) | 64* | 1
O=C(CSc1nc2c(c(=O)n1-c1ccc(F)cc1)SCC2)Nc1ccc2c(c1)OCCO2 | 6 | -6
COc1ccc(CNC(=O)C2CCCN(C(=O)Cc3cccc4ccccc34)C2)cc1 (centres undefined) | 12 | -2
O[C@H]1CN(CC2CCCCC2)[C@@H](c2ccc(Cl)cc2)C[C@@H]1n1cc(C2CC2)nn1 | 54* | -4
COc1ccc(Nc2nc(-c3cccc(NC(C)=O)c3)cs2)cc1 | 44 | 3
CCOc1ccc(CC(=O)N2CC3CC(NC(=O)c4ccccc4)C2C3)cc1 (centres undefined) | 2 | -2
Cn1c(N2CCCC(C(=O)N3CCN(Cc4ccccc4)CC3)C2)cc(=O)n(C)c1=O (centres undefined) | 9 | -1
CCS(=O)(=O)N1CCN(C(=O)COc2ccc(OC)cc2)CC1 | -4 | -9
Cn1c(N2CCC(C(=O)N3CCN(c4ccc(Cl)cc4)CC3)CC2)cc(=O)n(C)c1=O | 50 | -1
COc1ccc(N=c2scc(-c3ccc(Br)cc3)n2CCO)cc1 | 59* | 5
COCCN(CCOC)Cc1c(O)ccc2c1OC(=Cc1cccc(Cl)c1)C2=O | 17 | -26
CC(NC(=O)CSc1ncc(-c2ccccc2)[nH]1)c1ccccc1 (centres undefined) | 15 | -1
SMILES | mHTT CaM bind | Pf apPOL block
Cc1cccc(N2CCN(Cc3ccc(-c4ccccc4[N+](=O)[O-])o3)CC2)c1C | 59* | 3
O=C(c1ccoc1)N1CCC(OCc2nc(C3CC3)no2)CC1 | -5 | -4
O=C(CSc1ccc2nnc(-c3ccccn3)n2n1)NCc1ccc2c(c1)OCO2 | 24 | 5
Cc1cc(C)c2nc(C)cc(NC(=O)c3ccccn3)c2c1 | -11 | -1
O=C(NCCCn1ccnc1)c1ccc(Cl)cc1 | -4 | 2
O=C1C(=O)N(Cc2cccc(Cl)c2)c2ccccc21 | 93* | -6
Cc1nn(C2CCS(=O)(=O)C2)c(C)c1N1CCN(C(=O)c2cc3ccccc3[nH]2)CC1 (centres undefined) | 54* | -19
CCC(C)NC(=O)c1cnn2c(C)c(Cc3cccc(Cl)c3)c(C)nc12 (centres undefined) | 82* | -6
Cc1ccccc1NC(=O)c1ccc(Cn2cncn2)cc1 | -1 | 2
O=S(=O)(c1cccc(Cl)c1)N1CCC(c2noc(-c3ccc(F)cc3)n2)CC1 | -5 | -14
CC(C)C(=O)NC(c1cccs1)c1cc(Cl)c2cccnc2c1O (centres undefined) | 18 | 16
Cc1cc(C)c(S(=O)(=O)Nc2ncccc2C)c(C)c1 | 2 | 100*
N=C1S/C(=C\c2cccc(F)c2)C(=O)N1c1ccc2c(c1)OCO2 | 2 | -2
CS(=O)(=O)N(Cc1ccccc1)c1ccc(C(=O)Nc2ccc(F)cc2)cc1 | 7 | 0
O=[N+]([O-])c1ccc2c(c1)ONC(c1ccc(Cl)cc1)=N2 | 4 | -3
CCOC(=O)CC[C@H]1CC[C@]2(CCCN(C(=O)c3ccno3)C2)O1 | 78* | -3
COc1ccc(N=Cc2cc([N+](=O)[O-])cc([N+](=O)[O-])c2O)cc1OC | 23 | 2
O=C(CN1CCC(c2nc(-c3cccc(F)c3)no2)CC1)NCc1ccc(F)cc1 | 13 | -4
CCc1ccc(CNC(=O)C2CCN(c3cncnc3N3CCN(C)CC3)CC2)cc1 | 21 | -1
Cc1ccc(CN2C(=O)NC3(CCN(C(=O)c4cc(Cl)ccc4F)CC3)C2=O)cc1 | 11 | -5
COc1ccc(CNCc2ccc3c(c2)OCO3)cc1Br | -1 | 5
COc1ccc(C(=O)Oc2cc(C)[nH]c(=O)c2[N+](=O)[O-])cc1 | 97* | 2
CCOc1cc(/C=C2\SC(=N)NC2=O)ccc1OCc1ccc(Br)cc1 | 34 | 3
CC(C)c1ccc(NC(=O)C2CCCN(c3cnn(C)c(=O)c3)C2)cc1 (centres undefined) | 26 | -4
Cc1ccc(CN2C(=O)NC3(CCN(C(=O)Cc4ccccc4C)CC3)C2=O)cc1 | 4 | -8
SMILES | mHTT CaM bind | Pf apPOL block
O=C(Nc1ccc(S(=O)(=O)Nc2nccs2)cc1)Nc1ccc(Cl)c(Cl)c1 | 78* | -3
Cc1ccc(S(=O)(=O)N2CCC(=O)N([C@H](COCc3cccc(C(F)(F)F)c3)C(C)C)CC2)cc1 | 22 | -10
Cc1cccnc1Nc1nc(-c2ccc(O)cc2O)cs1 | 100* | -14
CC(=O)N1N=C(c2c(-c3ccccc3)c3cc(Br)ccc3[nH]c2=O)CC1c1ccco1 (centres undefined) | 95* | 0
CC(C)c1nnc(NC(=O)COc2cccc(Br)c2)s1 | 2 | -2
COc1cc(NC(=O)N2CC3CCCN3c3ccccc32)cc(OC)c1 (centres undefined) | 50 | 4
Cc1ccc(-c2cncc(C(=O)Nc3ccc4c(c3)OCCO4)c2)cc1 | 54* | -3
CCOc1ccc(NC(=O)N2CCC3(CC2)Nc2cc(F)ccc2-n2cccc23)cc1 | 66* | 1
O=C1NC(c2cccs2)Nc2sc3c(c21)CCCC3 (centres undefined) | 7 | -2
CCN(CC)c1ccc(N=Cc2ccccc2O)cc1 | 15 | 3
N#Cc1cccc(C(=O)N2CCCn3nc(-c4ccc(Cl)cc4)cc3C2)c1 | 55* | 0
COc1ccccc1NC(=O)c1csc(-c2ccc(C)n2C)n1 | 7 | -2
Fc1cc(F)c2nc(NCCCn3ccnc3)sc2c1 | -12 | -4
O=C(O)c1ccc(Oc2ccc(S(=O)(=O)c3ccc(C(=O)O)cc3)cc2)cc1 | -1 | 1
CC(C)CC(=O)N1CCc2cn(C)c3cccc(c23)C1 | 10 | -5
O=C(c1ccc(N2CCc3ccccc32)c([N+](=O)[O-])c1)N1CCC2(CC1)OCCO2 | 77* | -6
O=C1[C@H](Cc2ccccc2)NCCCC[C@H](c2ccc(Cl)cc2)N1Cc1ccccc1 | 37 | -6
O=S(=O)(NCC#CCN1CCc2ccccc2C1)c1cccs1 | -6 | 0
N=C1S/C(=C\c2ccco2)C(=O)N1c1nonc1N | 93* | 1
Fc1cccc(Cl)c1C=Nc1ccc2c(c1)OCCOCCOCCO2 | -5 | -8
